The text below walks through data of PubChem BioAssay (NCATS).

Where “and” joins values, the source holds several entries; their conditions need not be identical. Identical values can stand only once. Inconclusive results are not listed. Calls of active or inactive are those of the source. Calls come from the whole dose curve; as a rule, active = well fitted curve in the direction sought with a large enough effect; inconclusive = small, poorly fitted or top-dose-only effect, or another doubt; inactive = no such curve, though single readings can be large; an effect the other way counts as inactive or inconclusive.
% is set by controls: 0 for no effect and ±100 for the full control effect.

The subject of one assay is Tov112D. The assay can be described thus: Primary qHTS to identify gynecologic anti-cancer compounds using libraries of approved drugs and bioactive compounds (AID 1345084). Note: nearly all actives have a fitted effect of over 55% in size. As to conditions: Gynecologic cancer cell panel viability, ATPlite luminescence, 48 h; series mostly up to 57.5 µM. The gist of the method: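 Cells, 1,000 per well, plated 16 h, then exposed 48 h at 37 C to compounds. Viability by ATPlite luminescence after 15 min at room temperature.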
A general note: In qHTS, concentration-response curves come from the screen itself.
On to `Nc1ncnc2c1ncn2[C@H]1CCCO1`, for which the Potency entry is “inactive”. In the case of `CCC(=O)O[C@]1(C(=O)CCl)[C@@H](C)C[C@H]2[C@@H]3C[C@H](F)C4=CC(=O)C=C[C@]4(C)[C@@]3(F)[C@@H](O)C[C@@]21C`, the Potency entry is “inactive”. For `CCOc1ccc(-c2ccc(Cn3c(CC(C)(C)C(=O)O)c(SC(C)(C)C)c4cc(OCc5ccc(C)cn5)ccc43)cc2)cn1`, the Potency entry was “inactive”.

As for `CC1OC(OC2C(CO)OC(OCC3OC(OC(=O)C45CCC(C)(C)CC4C4=CCC6C7(C)CCC(OC8OC(C(=O)O)C(O)C(OC9OC(CO)C(O)C(O)C9O)C8O)C(C)(C)C7CCC6(C)C4(C)CC5)C(O)C(O)C3O)C(O)C2O)C(O)C(O)C1O` (stereo not drawn), the activity change, negative = cytotoxicity was 0.769% [at 6.55 µM] (inactive). In the case of `CC1CCC2(C)C(CC(O)C(O)C23CO3)C1(C)CCC1=CC(=O)OC1O` (stereo not drawn), the Potency entry was “inactive”.

Test system in a further assay: not listed separately
In words: Drug repurposing screens with cells derived from glioblastoma tumor samples (AID 1345199). Note: nearly all actives have a fitted effect of over 40% in size. As to conditions: GBM patient neurospheres viability, ATP luminescence, 48 h; at 45.9 µM (top of the series); tumour line B. A digest of the protocol:
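Primary testing used CD133+ neurospheres from four GBM patients, seven concentrations, 48 h exposure and ATP-based viability; confirmation added three slower-growing patient lines.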
`CN1Cc2c(N)cccc2C(c2ccccc2)C1` (stereo not drawn): the activity, negative = cell killing was -10.9% (inactive).

On to `C[C@]12C=CC(=O)C=C1CC[C@@H]1[C@@H]2[C@@H](O)C[C@@]2(C)[C@H]1CC[C@]2(O)C(=O)COC(=O)CCC(=O)O`, for which the activity, negative = cell killing was -11.2% (inactive). Take `OC[C@H]1O[C@@H](OCCc2ccc(O)cc2)[C@H](O)[C@@H](O)[C@@H]1O`: the activity, negative = cell killing was -17.4% (inactive).

As to `C[C@@H]1C[C@H]2[C@@H]3CCC4=CC(=O)C=C[C@]4(C)[C@@]3(F)[C@@H](O)C[C@]2(C)[C@@]1(O)C(=O)COP(=O)(O)O`, the activity, negative = cell killing was -3.61% (inactive). Consider `CCC(=O)NS(=O)(=O)c1ccc(-c2c(-c3ccccc3)noc2C)cc1`, for which the activity, negative = cell killing is 0.0321% (inactive). Same read-out and setting: the value for `CC[C@H]1OC(=O)C[C@@H](O)[C@H](C)[C@@H](O[C@@H]2O[C@H](C)[C@@H](O)[C@H](N(C)C)[C@H]2O)[C@@H](CCN2C[C@H](C)C[C@H](C)C2)C[C@@H](C)C(=O)/C=C/C(C)=C/[C@@H]1CO[C@@H]1O[C@H](C)[C@@H](O)[C@@H](OC)[C@H]1OC` was -3.99% (inactive). The same measure, in the same setting: as for `CC(=O)OC(C)OC(=O)C(C)c1ccc(-c2ccccc2)c(F)c1` (stereo not drawn), the figure is 13.2% (inactive) and -1.22% (inactive); as for `CCC(=O)O[C@]1(C(=O)CCl)[C@@H](C)C[C@H]2[C@@H]3C[C@H](F)C4=CC(=O)C=C[C@]4(C)[C@@]3(F)[C@@H](O)C[C@@]21C`, -14.4% (inactive).
